{"source": "paper PMC9911399", "about": "“Two distinct binding modes provide the RNA-binding protein RbFox with extraordinary sequence specificity”", "binders": {"B1": {"name": "AUGACGA (DNA:RNA)", "RNA": "GGGAGACCGGAAUUCAGAUUGUCCAUGACGAUUAAAUCCCGUCGUAGCCACCA", "DNA 1": "CAATCTGAATTCCGGTCTCCC", "DNA 2": "TGGTGGCTACGACGGGATT"}, "B2": {"name": "UACCUCG (DNA:RNA)", "RNA": "GGGAGACCGGAAUUCAGAUUGUCCUACCUCGUUAAAUCCCGUCGUAGCCACCA", "DNA 1": "CAATCTGAATTCCGGTCTCCC", "DNA 2": "TGGTGGCTACGACGGGATT"}, "B3": {"name": "UUUCACA (DNA:RNA)", "RNA": "B2 RNA with A26U, C27U, U29A, G31A", "DNA 1": "CAATCTGAATTCCGGTCTCCC", "DNA 2": "TGGTGGCTACGACGGGATT"}, "B4": {"name": "AGUUGGC (DNA:RNA)", "RNA": "B1 RNA with U26G, G27U, A28U, C29G, A31C", "DNA 1": "CAATCTGAATTCCGGTCTCCC", "DNA 2": "TGGTGGCTACGACGGGATT"}, "B5": {"name": "AAGCUUU (DNA:RNA)", "RNA": "B2 RNA with U25A, C27G, C30U, G31U", "DNA 1": "CAATCTGAATTCCGGTCTCCC", "DNA 2": "TGGTGGCTACGACGGGATT"}, "B6": {"name": "GACCGCU (DNA:RNA)", "RNA": "B2 RNA with U25G, U29G, G31U", "DNA 1": "CAATCTGAATTCCGGTCTCCC", "DNA 2": "TGGTGGCTACGACGGGATT"}, "B7": {"name": "GCCGCGG (DNA:RNA)", "RNA": "B1 RNA with A25G, U26C, G27C, A28G, A31G", "DNA 1": "CAATCTGAATTCCGGTCTCCC", "DNA 2": "TGGTGGCTACGACGGGATT"}, "B8": {"name": "CCUACUC (DNA:RNA)", "RNA": "B1 RNA with A25C, U26C, G27U, G30U, A31C", "DNA 1": "CAATCTGAATTCCGGTCTCCC", "DNA 2": "TGGTGGCTACGACGGGATT"}, "B9": {"name": "GCGAUUG (DNA:RNA)", "RNA": "B1 RNA with A25G, U26C, C29U, G30U, A31G", "DNA 1": "CAATCTGAATTCCGGTCTCCC", "DNA 2": "TGGTGGCTACGACGGGATT"}, "B10": {"name": "GAUUGUG (DNA:RNA)", "RNA": "B2 RNA with U25G, C27U, C28U, U29G, C30U", "DNA 1": "CAATCTGAATTCCGGTCTCCC", "DNA 2": "TGGTGGCTACGACGGGATT"}, "B11": {"name": "GCGAAUU (DNA:RNA)", "RNA": "B1 RNA with A25G, U26C, C29A, G30U, A31U", "DNA 1": "CAATCTGAATTCCGGTCTCCC", "DNA 2": "TGGTGGCTACGACGGGATT"}, "B12": {"name": "GAACGUC (DNA:RNA)", "RNA": "B2 RNA with U25G, C27A, U29G, C30U, G31C", "DNA 1": "CAATCTGAATTCCGGTCTCCC", "DNA 2": "TGGTGGCTACGACGGGATT"}, "B13": {"name": "CGAUGUG (DNA:RNA)", "RNA": "B2 RNA with U25C, A26G, C27A, C28U, U29G, C30U", "DNA 1": "CAATCTGAATTCCGGTCTCCC", "DNA 2": "TGGTGGCTACGACGGGATT"}, "B14": {"name": "GCGCGAA (DNA:RNA)", "RNA": "B1 RNA with A25G, U26C, A28C, C29G, G30A", "DNA 1": "CAATCTGAATTCCGGTCTCCC", "DNA 2": "TGGTGGCTACGACGGGATT"}, "B15": {"name": "GCGACCG (DNA:RNA)", "RNA": "B1 RNA with A25G, U26C, G30C, A31G", "DNA 1": "CAATCTGAATTCCGGTCTCCC", "DNA 2": "TGGTGGCTACGACGGGATT"}, "B16": {"name": "GCGAAUC (DNA:RNA)", "RNA": "B1 RNA with A25G, U26C, C29A, G30U, A31C", "DNA 1": "CAATCTGAATTCCGGTCTCCC", "DNA 2": "TGGTGGCTACGACGGGATT"}, "B17": {"name": "GCGAACC (DNA:RNA)", "RNA": "B1 RNA with A25G, U26C, C29A, G30C, A31C", "DNA 1": "CAATCTGAATTCCGGTCTCCC", "DNA 2": "TGGTGGCTACGACGGGATT"}}, "note": "Where a chain is given by its changes, count along the chain named. Whole data set: some 16,000 sequences, median “ka relative to ugcaugu” near 0.096, cut for the highest 2% near 0.35. Only a selection was taken, and the highest values are over-represented in it overall.", "data": [{"target": "T1, RBFOX1 RRM RbFoxmut (Fox-RRM*) (Homo sapiens, UniProt Q9NWB1 109-208, R118D;E147R;N151S;E152T)", "T1 sequence": "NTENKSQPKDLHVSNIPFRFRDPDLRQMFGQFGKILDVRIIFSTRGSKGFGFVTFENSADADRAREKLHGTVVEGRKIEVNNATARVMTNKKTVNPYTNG", "experiment": "EMSA; HiTS-Eq, 1 nM pool, 10 min; buffer printed only for the single-RNA assays: 10 mM Tris pH 7.5, 150 mM NaCl, 3.4 mM EDTA, 0.001% NP-40, 30 C", "conditions": "tags: His6 N-terminal (pET28a); label: 5' 32P", "summary_of_the_method": "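Purified RbFox RRM (wild type or mutant) was equilibrated for 10 min in 50 µL with 1 nM of a 5′-radiolabelled pool of RNA with 7 randomized nucleotides, its flanks annealed to DNA oligonucleotides, across increasing protein concentrations. Free RNA was separated by 8% native PAGE, excised, reverse-transcribed, PCR-barcoded and sequenced on an Illumina HiSeq 2500. Relative association constants came from read-count changes of each variant against the control reaction, normalised to the cognate motif.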", "values": [{"binder": "B1", "binding signal": "0.0609 KA relative to UGCAUGU"}, {"binder": "B2", "binding signal": "0.107 KA relative to UGCAUGU"}, {"binder": "B3", "binding signal": "0.0896 KA relative to UGCAUGU"}, {"binder": "B4", "binding signal": "0.107 KA relative to UGCAUGU"}, {"binder": "B5", "binding signal": "0.0764 KA relative to UGCAUGU"}, {"binder": "B6", "binding signal": "0.0966 KA relative to UGCAUGU"}, {"binder": "B7", "binding signal": "0.0996 KA relative to UGCAUGU"}, {"binder": "B8", "binding signal": "0.0423 KA relative to UGCAUGU"}, {"binder": "B9", "binding signal": "0.206 KA relative to UGCAUGU"}, {"binder": "B10", "binding signal": "0.249 KA relative to UGCAUGU"}, {"binder": "B11", "binding signal": "0.113 KA relative to UGCAUGU"}, {"binder": "B12", "binding signal": "0.102 KA relative to UGCAUGU"}, {"binder": "B13", "binding signal": "0.151 KA relative to UGCAUGU"}, {"binder": "B14", "binding signal": "0.104 KA relative to UGCAUGU"}, {"binder": "B15", "binding signal": "0.111 KA relative to UGCAUGU"}, {"binder": "B16", "binding signal": "0.385 KA relative to UGCAUGU"}, {"binder": "B17", "binding signal": "0.0798 KA relative to UGCAUGU"}]}]}
